“And” between values parts separate entries of the source, which are not always exact repeats. Identical values can stand only once. Inconclusive results are not listed. Where a call stands in place of a potency, no number is given. More than one record can exist for a structure, and the calls need not agree. The source made the active and inactive calls. Unless noted, calls come from the whole dose curve; as a rule, active = well fitted curve in the direction sought with a large enough effect in the repeat runs; inconclusive = weak or mixed curves; inactive = no such curve, though single readings can be large; an effect the other way counts as inactive or inconclusive.
How the values were obtained:
[1] = A CellTox Green Cytotoxicity Assay to monitor cytotoxicity in HepG2 cells - 8 hour (AID 1224890); note: nearly all actives have a fitted effect of over 45% in size
In short: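 Real-time, homogeneous cytotoxicity readout: dead-cell DNA staining by CellTox Green in HepG2 monolayers, fluorescence measured at timed intervals up to 40 h of continuous compound exposure.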

[2] = qHTS assay to identify small molecule antagonists of the estrogen receptor alpha (ER-alpha) signaling pathway using the BG1 cell line in the presence of 0.1 nM 17-beta-estradiol - cell viability counter screen (AID 1259241); note: nearly all actives have a fitted effect of over 40% in size
In short: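 Cytotoxicity counter-screen: live-cell protease activity measured by fluorescence (30 min reagent step) in the same wells. Cells were VM7Luc4E2 with endogenous ER-alpha and ERE-driven luciferase, treated 22 hr at 37C alongside 0.1 nM 17beta-estradiol final.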

[3] = qHTS assay to identify small molecule antagonists of the androgen receptor (AR) signaling pathway using the MDA cell line in the presence of 0.5 nM R1881 - cell viability counter screen (AID 1259242); note: nearly all actives have a fitted effect of over 45% in size
In short: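 Cytotoxicity toward MDA-kb2 cells is measured by CellTiter-Fluor live-cell protease fluorescence after 16 hr compound exposure at 37C in the presence of 0.5 nM R1881 stimulator.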

[4] = target: Androgen receptor (Homo sapiens) (UniProt P10275); assay: qHTS assay to identify small molecule antagonists of the androgen receptor (AR) signaling pathway using the MDA cell line in the presence of 0.5 nM R1881 (AID 1259243); note: nearly all actives have a fitted effect of over 50% in size; note: potency is the fitted concentration of half-maximal effect
In short: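 Steps: seed MDA-kb2 cells, incubate 5 hr at 37C; pin-transfer compounds in DMSO; add R1881 to 0.5 nM final; incubate 16 hr; add ONE-Glo, wait 30 min at room temperature; read luminescence.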

[5] = qHTS assay to identify small molecule phospholipidosis (PLD) inducers (AID 1259344; active = well fitted curve in the direction sought with a large enough effect; an effect the other way counts as inactive or inconclusive)
In short: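 Quantitative HTS in HepG2: compound plus LipidTOX Red dye for 24 h, paraformaldehyde fixation with Hoechst 33342, widefield high-content imaging; amiodarone as positive and DMSO as negative control.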

[6] = qHTS assay to identify small molecule HDAC inhibitors (AID 1259364); note: top concentration of the series differs between compounds; nearly all actives have a fitted effect of over 45% in size
In short: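 Homogeneous cell-based luminescent assay of endogenous class I/II HDAC activity; HCT-116 cells, 2 h compound exposure, 30 min HDAC-Glo development at RT.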

[7] = qHTS assay to identify small molecule HDAC inhibitors - cell viability counter screen (AID 1259365); note: series mostly up to about 92 µM; nearly all actives have a fitted effect of over 50% in size
In short: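 CellTiter-Glo luminescence (30 min, room temperature) reported viability after a 2 h compound exposure at 37 C. Cells: wild-type HCT-116, 1,500 per well, seeded the night before.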

[8] = qHTS assay to identify small molecule agonists of the sonic hedgehog signaling (Shh) pathway - cell viability counter screen (AID 1259366); note: nearly all actives have a fitted effect of over 50% in size; note: potency is the fitted concentration of half-maximal effect
In short: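 Cytotoxicity counter screen: CellTiter-Fluor reagent added after 23 h compound exposure, then 1 h at 37C and fluorescence read. Cells were 3T3 Gli1-Luc, seeded 2,000 per well and dosed 4 h post-plating.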

[9] = qHTS assay to identify small molecule agonists of the sonic hedgehog signaling (Shh) pathway (AID 1259368; calls by dose curve;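 note: NIH/3T3-derived 3T3Gli1-Luc cells carrying a stable Gli1-driven firefly luciferase reporter; series mostly up to about 92 µM; nearly all actives have a fitted effect of over 15% in size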)
In short: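 Steps: seed 3T3 Gli1-Luc cells, incubate 4 hr at 37 C, pin-transfer compounds in DMSO alongside a positive control, incubate 24 hr, add luciferase detection reagent, wait 30 min at room temperature, read luminescence.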

[10] = qHTS assay to identify small molecule antagonists of the sonic hedgehog signaling (Shh) pathway (AID 1259369; calls by dose curve; note: nearly all actives have a fitted effect of over 45% in size; note: potency is the fitted concentration of half-maximal effect)
In short: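 Inhibition of Shh signalling is measured as reduced Gli1-response-element firefly luciferase output in an NIH/3T3-derived stable reporter clone stimulated with conditioned medium for 24hr.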

[11] = qHTS assay to identify small molecule agonists of the androgen receptor (AR) signaling pathway in the presence of an antagonist - cell viability counter screen (AID 1259379);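 note: MDA-kb2 human breast cancer cells carrying an MMTV luciferase reporter; series mostly up to about 92 µM; nearly all actives have a fitted effect of over 25% in size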
In short: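 Fluorescence from CellTiter-Fluor, added after 15 hr and read 1 hr later, gave cell viability. Cells were MDA-kb2 exposed to compounds (15 concentrations) in the presence of 3.0uM nilutamide at 37C, 0% CO2.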

[12] = target: Androgen receptor (Homo sapiens) (UniProt P10275); assay: qHTS assay to identify small molecule agonists of the androgen receptor (AR) signaling pathway in the presence of an antagonist (AID 1259381; calls by dose curve; note: nearly all actives have a fitted effect of over 15% in size; note: potency is the fitted concentration of half-maximal effect)
In short: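 Cells are MDA-kb2 (human breast carcinoma, MMTV-luc, AR/GR responsive). Nilutamide is present at 3.0uM final throughout; compounds are added at 15 concentrations and incubated 16hr at 37C before ONE-Glo luminescence detection.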

[13] = qHTS assay to identify small molecule antagonists of the estrogen receptor beta (ER-beta) signaling pathway - cell viability counter screen (AID 1259382); note: series mostly up to about 92 µM; nearly all actives have a fitted effect of over 55% in size
In short: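 Following a 6 hr plating period, HEK293T cells carrying a UAS-driven beta-lactamase reporter under ER-beta control received compounds and 1nM E2 (final). After 16 hr at 37C and 2 hr substrate loading, CellTiter-Glo luminescence indicated viability.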

[14] = qHTS assay to identify small molecule antagonists of the sonic hedgehog signaling (Shh) pathway - cell viability counter screen (AID 1259367); note: nearly all actives have a fitted effect of over 55% in size
In short: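 Seed 3T3 Gli1-Luc cells at 2,000 per well; incubate 4 hr; add compound in DMSO, then conditioned medium; incubate at 37C with 5% CO2; add CellTiter-Fluor after 23 hr; read fluorescence 1 hr later.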

[15] = target: Estrogen receptor beta (Homo sapiens) (UniProt Q92731); assay: qHTS assay to identify small molecule agonists of the estrogen receptor beta (ER-beta) signaling pathway (AID 1259377; active = well fitted activation curve with a large enough effect in the signal ratio in the repeat runs, not every such curve was filed as active; the % refers to the signal ratio)
In short: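 Ratiometric beta-lactamase FRET read-out came after 2 h substrate loading at room temperature. It followed 16 h compound treatment at 37C of GripTite HEK293T cells carrying a UAS-bla reporter, plated in 2% charcoal-stripped FBS medium.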

[16] = target: Estrogen receptor beta (Homo sapiens) (UniProt Q92731); assay: qHTS assay to identify small molecule antagonists of the estrogen receptor beta (ER-beta) signaling pathway (AID 1259378; active = well fitted inhibition curve with a large enough effect in the signal ratio in the repeat runs, not every such curve was filed as active; the % refers to the signal ratio)
In short: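 ER-beta-UAS-bla HEK293T cells in 2% charcoal-stripped FBS medium treated with compound plus 1nM final 17-beta-estradiol for 16 hr at 37C. Beta-lactamase reporter read by FRET substrate fluorescence after 2 hours at room temperature.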

[17] = qHTS assay to identify small molecule agonists of the estrogen receptor beta (ER-beta) signaling pathway - cell viability counter screen (AID 1259380); note: nearly all actives have a fitted effect of over 30% in size
In short: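 Same-well viability counter screen. Cells: ER-beta-UAS-bla HEK293T, plated 6 hr before compound, in 2% charcoal-stripped FBS. Compound exposure 16 hr, 37C; viability by CellTiter-Glo luminescence after 30 min at room temperature.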

[18] = qHTS assay to identify small molecule agonists or antagonists of the thyroid stimulating hormone receptor (TSHR) signaling pathway - wild type cell line counter screen (AID 1259384; calls by dose curve)
In short: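 Wild-type Hek293 cells, 800/well, 18 h at 37C, then compound with Ro20-1724 for 30 min RT. cAMP by HTRF (cAMP-d2/anti-cAMP cryptate), 1 h RT, fluorescence read. 15 concentrations, triplicates.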

[19] = target: Estrogen receptor (Homo sapiens) (UniProt P03372); assay: qHTS assay to identify small molecule antagonists of the estrogen receptor alpha (ER-alpha) signaling pathway using the BG1 cell line in the presence of 0.1 nM 17-beta-estradiol (AID 1259244); note: nearly all actives have a fitted effect of over 50% in size
In short: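 After 5 days in hormone-depleted medium (charcoal-stripped serum, no phenol red), VM7Luc4E2 cells were seeded, incubated 24 h, then co-treated with compound and 0.1 nM (final) estradiol for 22 h before luminescence detection.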

[20] = target: Estrogen receptor (Homo sapiens) (UniProt P03372); assay: qHTS assay to identify small molecule agonists of the estrogen receptor alpha (ER-alpha) signaling pathway in the presence of an antagonist (AID 1259383; calls by dose curve; note: top concentration of the series differs between compounds; nearly all actives have a fitted effect of over 15% in size)
In short: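 Cells are hormone-deprived for 5 days (charcoal-stripped FBS, no phenol red), plated for 24hr, spiked with 10.0nM ICI-182,780, then dosed at 15 concentrations. After 22hr at 37C, ONE-Glo luminescence reports ERE-luciferase activity.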

Estrogen receptor beta (Homo sapiens), sequence (Q92731 whole entry, looked up): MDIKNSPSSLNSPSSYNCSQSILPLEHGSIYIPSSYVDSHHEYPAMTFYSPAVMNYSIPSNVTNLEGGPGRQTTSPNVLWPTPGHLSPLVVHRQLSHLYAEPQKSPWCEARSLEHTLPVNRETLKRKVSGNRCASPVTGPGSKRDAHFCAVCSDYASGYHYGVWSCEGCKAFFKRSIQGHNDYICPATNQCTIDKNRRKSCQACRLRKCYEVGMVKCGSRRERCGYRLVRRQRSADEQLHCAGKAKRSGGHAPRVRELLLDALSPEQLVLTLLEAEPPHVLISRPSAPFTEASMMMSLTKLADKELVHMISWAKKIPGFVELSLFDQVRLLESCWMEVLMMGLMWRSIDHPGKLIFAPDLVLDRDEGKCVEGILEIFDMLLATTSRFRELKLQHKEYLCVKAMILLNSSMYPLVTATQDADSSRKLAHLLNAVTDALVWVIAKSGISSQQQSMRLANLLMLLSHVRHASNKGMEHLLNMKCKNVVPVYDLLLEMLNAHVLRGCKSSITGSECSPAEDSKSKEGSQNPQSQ
Androgen receptor (Homo sapiens), sequence (P10275 whole entry, looked up): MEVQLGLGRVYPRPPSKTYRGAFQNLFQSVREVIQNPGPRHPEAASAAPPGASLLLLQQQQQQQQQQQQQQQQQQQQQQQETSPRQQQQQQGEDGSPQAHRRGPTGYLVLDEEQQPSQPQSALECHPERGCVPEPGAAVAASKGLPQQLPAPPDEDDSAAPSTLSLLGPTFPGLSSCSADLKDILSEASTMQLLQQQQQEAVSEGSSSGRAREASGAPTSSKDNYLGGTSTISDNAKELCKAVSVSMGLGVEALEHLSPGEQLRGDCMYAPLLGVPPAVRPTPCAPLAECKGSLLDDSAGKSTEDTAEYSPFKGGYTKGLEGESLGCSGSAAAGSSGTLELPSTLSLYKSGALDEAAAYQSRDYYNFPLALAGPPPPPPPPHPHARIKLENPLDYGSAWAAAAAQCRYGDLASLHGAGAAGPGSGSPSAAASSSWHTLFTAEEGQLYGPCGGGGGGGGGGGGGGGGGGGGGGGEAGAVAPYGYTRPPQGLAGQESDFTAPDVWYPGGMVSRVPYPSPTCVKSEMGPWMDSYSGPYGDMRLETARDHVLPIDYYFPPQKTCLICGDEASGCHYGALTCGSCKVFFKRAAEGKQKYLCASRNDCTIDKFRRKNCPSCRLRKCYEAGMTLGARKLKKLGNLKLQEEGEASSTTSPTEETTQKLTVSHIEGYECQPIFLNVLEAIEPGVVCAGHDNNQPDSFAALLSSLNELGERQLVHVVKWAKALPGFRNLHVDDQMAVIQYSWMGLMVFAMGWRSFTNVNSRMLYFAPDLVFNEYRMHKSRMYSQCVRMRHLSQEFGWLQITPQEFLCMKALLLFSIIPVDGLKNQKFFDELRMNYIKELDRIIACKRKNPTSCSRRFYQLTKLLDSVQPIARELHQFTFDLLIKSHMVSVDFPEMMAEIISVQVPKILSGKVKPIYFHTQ
Estrogen receptor (Homo sapiens), sequence (P03372 whole entry, looked up): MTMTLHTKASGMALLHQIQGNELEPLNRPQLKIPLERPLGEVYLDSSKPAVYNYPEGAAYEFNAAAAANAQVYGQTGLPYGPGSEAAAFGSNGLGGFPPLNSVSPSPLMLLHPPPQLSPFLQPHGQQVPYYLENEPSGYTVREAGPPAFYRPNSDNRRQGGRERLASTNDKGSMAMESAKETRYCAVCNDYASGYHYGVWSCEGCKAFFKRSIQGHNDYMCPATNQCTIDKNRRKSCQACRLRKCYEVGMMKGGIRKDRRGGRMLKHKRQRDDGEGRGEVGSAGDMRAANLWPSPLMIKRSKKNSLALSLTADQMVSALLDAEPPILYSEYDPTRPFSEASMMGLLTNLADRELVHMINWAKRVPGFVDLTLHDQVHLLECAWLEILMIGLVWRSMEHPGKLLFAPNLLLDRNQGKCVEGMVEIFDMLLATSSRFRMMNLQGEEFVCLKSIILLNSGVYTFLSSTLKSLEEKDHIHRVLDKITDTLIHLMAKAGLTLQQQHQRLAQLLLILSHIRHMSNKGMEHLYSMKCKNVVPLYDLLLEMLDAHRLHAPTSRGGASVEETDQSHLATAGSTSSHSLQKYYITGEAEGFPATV

Row | Compound | Potency [1] | outcome [2] | Potency [3] | Potency [4] | Potency [5] | Potency [6] | outcome [7] | Potency [8] | outcome [9] | Potency [10] | Potency [11] | Potency [12] | Potency [13] | Potency [14] | outcome [15] | outcome [16] | Potency [17] | outcome [18] | outcome [19] | Potency [20]
1 | CC(C)(c1ccc(O)cc1)c1ccc(O)cc1 | inactive | inactive | inactive | 9.58 µM (active) and 6.98 µM (active) | inactive | inactive | inactive | inactive and 12.4 µM (active) | inactive | 38.1 µM (active) and 19.7 µM (active) | inactive | inactive and 27.8 µM (active) | inactive |  |  |  |  |  |  | 
2 | CCOc1ccc(C(=O)OCCN(CC)CC)cc1 | inactive | inactive | inactive | inactive | inactive | inactive | inactive | inactive | inactive | inactive | inactive | inactive | inactive | inactive | inactive | inactive | inactive | inactive |  | 
3 | CN1CC(=O)NC1=N | inactive | inactive | inactive | inactive | inactive | inactive | inactive | inactive | inactive | inactive | inactive | inactive | inactive | inactive | inactive | inactive | inactive | inactive |  | 
4 | NS(=O)(=O)c1ccc(C(=O)O)cc1 | inactive | inactive | inactive | inactive | inactive | inactive | inactive | inactive |  | inactive | inactive | inactive | inactive | inactive | inactive |  | inactive |  | inactive | inactive
5 | CC1(C)C(O)C(C)(C)C1O (stereo not drawn) | inactive | inactive | inactive | inactive |  |  | inactive | inactive | inactive | inactive | inactive | inactive | inactive | inactive |  |  | inactive | inactive | inactive | inactive
6 | CCn1ccnc1CC1COc2ccccc2O1 (stereo not drawn) | inactive | inactive | inactive | inactive | inactive | inactive | inactive | inactive | inactive |  | inactive | inactive | inactive | inactive |  |  | inactive | inactive | inactive | inactive
7 | NS(=O)(=O)c1cc(C(=O)NN2C[C@H]3[C@H]4CCC(C4)[C@H]3C2)ccc1Cl | inactive | inactive | inactive | inactive |  | inactive | inactive |  |  | inactive | inactive | inactive | inactive | inactive | inactive | inactive | inactive | inactive | inactive | inactive
8 | CC(C)NC(=O)NC(C)C | inactive | inactive | inactive | inactive |  | inactive | inactive | inactive | inactive |  | inactive | inactive |  | inactive | inactive | inactive | inactive | inactive | inactive | inactive
